Measurements taken from PubChem BioAssay AID1508602 (The Scripps Research Institute Molecular Screening Center, 2020).
Where “and” joins values, the source holds several entries; their conditions need not be identical. Identical values can stand only once. The whole screen tested about 650,000 compounds, of which about 6,800 (1%) were called active. Cut-off read from the data, not from the text of the source: active = activation above about 4.9%; inactive = the rest. Shown is part of a subset that was picked to be rich in actives. Some compounds were tested as several samples or in several runs, with calls that do not always agree.

Target: G-protein coupled receptor 151 (Homo sapiens) (UniProt Q8TDV0)
Assay: activates the human receptor GPR151, primary screen, cell-based, PathHunter beta-arrestin, luminescence (AID 1508602);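 note: 0% = median of compound wells and 100% = cells with positive control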
Conditions: PathHunter beta-arrestin GPR151 cells, at 11.2 µM, stronger effect = higher value

G-protein coupled receptor 151 (Homo sapiens), sequence (Q8TDV0 whole entry, looked up): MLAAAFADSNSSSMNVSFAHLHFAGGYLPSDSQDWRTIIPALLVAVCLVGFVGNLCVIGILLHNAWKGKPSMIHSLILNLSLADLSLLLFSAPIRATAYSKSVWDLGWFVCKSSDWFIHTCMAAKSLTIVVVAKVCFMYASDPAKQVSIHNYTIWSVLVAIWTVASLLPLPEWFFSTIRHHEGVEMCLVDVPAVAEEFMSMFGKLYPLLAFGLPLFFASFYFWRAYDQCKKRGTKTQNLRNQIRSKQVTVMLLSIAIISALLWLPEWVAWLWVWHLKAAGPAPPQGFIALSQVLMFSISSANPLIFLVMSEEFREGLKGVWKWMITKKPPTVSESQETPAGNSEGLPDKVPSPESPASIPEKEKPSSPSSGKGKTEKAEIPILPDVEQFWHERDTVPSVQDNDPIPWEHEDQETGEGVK

SMILES	activation
Cc1nc(=S)[nH]c(C)c1CCC(=O)O	0.381% (inactive)
COc1ccc(NC(=O)c2nn3c(C(F)(F)F)cc(-c4ccccc4)nc3c2Br)c(OC)c1	2.64% (inactive)
COc1ccc2nc(/C(C#N)=C\c3c[nH]c4ccccc34)[nH]c2c1	-0.394% (inactive)
CNC(=O)c1ccc(CN(c2ccc(C)c(C)c2)S(C)(=O)=O)cc1	0.29% (inactive)
CCN(CC)C(=O)C1CCCN(c2cc(NCCN(C(C)C)C(C)C)nc(N)n2)C1 (configuration not stated)	4.23% (inactive)
N#Cc1c(SCC(=O)Nc2ccc(Br)cc2)nsc1SCC(=O)Nc1ccc(Br)cc1	-0.245% (inactive)
COc1ccc(-c2nc(N)c3[nH]cnc3n2)cc1	-0.0768% (inactive)
COc1ccc(C2=NN(C(=O)c3cc(OC)c(OC)c(OC)c3)C(c3ccc(Cl)cc3)C2)cc1OC (configuration not stated)	7.04% (active)
Cc1ccc(C)c(NC(=O)CN(C)S(=O)(=O)c2ccc3nc(-c4ccccc4)[nH]c3c2)c1	-2.02% (inactive)
CC(Nc1n[nH]c(=O)[nH]c1=O)C(=O)N/N=C/c1cccnc1 (configuration not stated)	-0.752% (inactive)
Cc1sc(NC(=O)Cc2ccc([N+](=O)[O-])cc2)c(C#N)c1-c1ccccc1	-0.519% (inactive)
CC(C)NS(=O)(=O)c1ccc(OCC(=O)NC2CCCCCC2)cc1	-1.64% (inactive)
O=[N+]([O-])c1ccc(-n2c(-c3ccccc3)nnc2-c2ccccc2)cc1	-0.192% (inactive)
Cc1ccc(-c2nnc(N3CCOCC3)c3ccccc23)cc1S(=O)(=O)N1CCCCC1	-0.605% (inactive)
Cc1ccc(NC(=O)CCn2c(=O)oc3ccccc32)cc1Cl	10.6% (active)
COC(=O)c1cnn2c1NCN(Cc1ccccc1Cl)C2	0.44% (inactive)
COC(=O)CSc1nc2sc3c(c2c(=O)n1C1CCCCC1)CC(C)(C)OC3	-0.897% (inactive)
Cc1ccccc1-n1nc2c(c1NC(=O)C1CC1)CSC2	1.82% (inactive)
COCCNC(=O)c1cc2c(=O)n3ccccc3nc2n(CCc2ccccc2)c1=N	4.99% (active)
CC(C)Cn1cnc2c1c(=O)[nH]c(=O)n2CC(C)C	-1.78% (inactive)
Cc1ccc(OCCN2CCNCC2)c(Cl)c1	0.0124% (inactive)
CC(C)CC(C(=O)Nc1ccc(Cl)cc1)N1C(=O)c2ccccc2C1=O (configuration not stated)	-0.915% (inactive)
CCOC(=O)CCC(=O)OC(C(=O)c1ccccc1)c1ccccc1 (configuration not stated)	0.912% (inactive)

SMILES	activation
COc1ccc(-c2cnn3ccc(Nc4ccc(O)cc4)nc23)c(OC)c1	-0.387% (inactive)
CC12c3ccccc3C(c3ccccc31)C1C(=O)N(c3cccc(C(=O)O)c3)C(=O)C12 (configuration not stated)	-0.158% (inactive)
CCN1CCN(Cc2cc([N+](=O)[O-])ccc2O)CC1	-0.921% (inactive)
CC1=C(C(=O)OCc2ccc3c(c2)OCO3)C(c2ccc(Cl)c(Cl)c2)NC(=O)N1 (configuration not stated)	-0.562% (inactive)
FC(F)(F)c1ccc(Cn2cnc3c(NCc4cccc(C(F)(F)F)c4)nc(Nc4ccc(N5CCOCC5)cc4)nc32)cc1	5.04% (active)
COc1cc(C2C3=C(CC(C)(C)CC3=O)Nc3ccc4ncccc4c32)ccc1OC(C)=O (configuration not stated)	-0.317% (inactive)
COCCN1C(=O)c2ccc(C(=O)Nc3ccc(C(=O)O)cc3)cc2C1=O	-0.197% (inactive)
Cc1ccc(Cn2cc(C#N)c([N+](=O)[O-])n2)cc1	2.65% (inactive)
Cc1ccc2c(CNCc3ccccc3Cl)c(C(=O)O)n(Cc3ccccc3)c2c1	2.57% (inactive)
CC(C(=O)NC1CCCC1)n1c2ccccc2c2cn[nH]c(=O)c21 (configuration not stated)	0.687% (inactive)
CCOC(=O)c1[nH]c2ccc(OC)cc2c1NC(=O)CN(C)C	6.75% (active)
Cc1cc(C)cc(OCC(=O)NNC(=O)c2cccc(Cl)c2)c1	0.56% (inactive)
CCOC(=O)NCCCN1CCN(c2ccccc2)CC1	1.63% (inactive)
CCC(=O)Nc1cccc(Nc2nc(Cl)nc(Nc3cccc(NC(=O)CC)c3)n2)c1	0.686% (inactive)
CC1CCC(NS(=O)(=O)c2ccc3c(c2)oc(=O)n3C)CC1 (configuration not stated)	0.208% (inactive)
CCCn1c(=N)c(C(=O)NCc2ccc(C)cc2)cc2c(=O)n3ccccc3nc21	1.57% (inactive)
CCc1ccc(S(=O)(=O)NCCOc2cc(N3CCOCC3)ncn2)cc1	5.88% (active)
O=C1CCC(CCC(=O)N2CCCC2)(Cc2cccc3ccccc23)N1 (configuration not stated)	0.278% (inactive)
CC(C)(C)C(=O)Nc1ccnn1C1CCN(Cc2ccccc2C(F)(F)F)CC1	0.711% (inactive)
COc1cccc(-c2ccccc2NC(=O)C2CCN(C3CCOCC3)CC2)c1	0.21% (inactive)
CCCOc1ccccc1C1CC(=O)C2=C(C1)Nc1ccccc1N(C(C)=O)C2c1ccc(OC)cc1 (configuration not stated)	-0.237% (inactive)
O=C(Cn1c(=O)n(Cc2ccccc2)c(=O)c2ccccc21)c1ccccc1	5.03% (active)
CC(C)COC(=O)c1ccc(NC(=O)C2C3C=CC(C3)C2C(=O)O)cc1 (configuration not stated)	6.08% (active)

SMILES	activation
COc1ccc(-c2nc3cc(Cl)ccc3c(=O)o2)cc1OC	-0.243% (inactive)
O=C(Cn1cnc2c(cnn2-c2ccc(F)cc2)c1=O)NCCc1ccccc1	0.508% (inactive)
O=C(Nc1ccc(NC(=O)c2cccc3c(Br)cccc23)cc1)c1ccco1	34.7% (active)
Cc1ccc(CSCc2nnc(SCC(=O)Nc3nccs3)n2C)cc1	0.977% (inactive)
C=CCn1c(SCC(=O)N2c3ccccc3CC2C)nc2sc(C)c(C)c2c1=O (configuration not stated)	0.176% (inactive)
COC(=O)C1(C)NC(c2ccc(C)cc2)C2C(=O)N(c3ccc(C)cc3)C(=O)C21 (configuration not stated)	-0.33% (inactive)
CCCC1=C(C(=O)OCC)C(c2cccc(F)c2)C(C#N)=C(N)O1 (configuration not stated)	0.841% (inactive)
Cc1cccc(OCCN2CCNCC2)c1C	0.825% (inactive)
Cc1cc(N2C(=O)c3ccc(Oc4ccc(NC(=O)CSc5ccc(Cl)cc5)cc4)cc3C2=O)no1	1.59% (inactive)
O=C(COc1ccc(Cl)cc1)Nc1ccc2oc(=O)ccc2c1	1.66% (inactive)
COc1ccc(/C(=N/C(N)=S)Nc2ccccc2)cc1	-0.629% (inactive)
N#Cc1c(-c2ccc(F)cc2)cc(-c2ccccc2)nc1SCCOc1ccccc1	-0.0587% (inactive)
CN(C)S(=O)(=O)c1cccc(C(=O)N2CCCc3ccccc32)c1	1.08% (inactive)
O/N=C(\C(=N\O)c1ccccc1)c1ccccc1	-0.0395% (inactive)
COc1ccc(NC(=O)c2sc3ncnc(N4CCCCC4)c3c2C)cc1OC	0.695% (inactive)
CCOC(=O)c1c(NC(=O)C(C)Sc2nnc(CNC(=O)COc3ccccc3)n2-c2cccc(Cl)c2)sc2c1CCC2 (configuration not stated)	-0.72% (inactive)
COc1ccc(Cl)cc1/C=N/NC(=O)CNc1ccc(C)cc1	0.958% (inactive)
Cc1ccc(-c2noc(CNC(=O)c3cccc4ccccc34)n2)cc1	1.49% (inactive)
O=C(CCc1nnc(Cc2cccc(C(F)(F)F)c2)o1)N1CCSCC1	-0.806% (inactive)
O=C(CCN1CCN(C/C=C/c2ccccc2)CC1)Nc1ccc(Br)cc1	1.05% (inactive)
CCn1c(NCc2ccccc2OC)nc2ccccc21	-0.109% (inactive)
COc1cc(CO)cc(Cl)c1OCc1ccccc1	0.149% (inactive)
CCN(CC)C(=O)C1c2ccccc2C(=O)N(CCOC)C1c1c[nH]c2ccccc12 (configuration not stated)	-0.555% (inactive)

SMILES	activation
COc1ccc(OCCCC(=O)Nc2ccccc2)cc1	-0.655% (inactive)
Cc1cc2c(c(=O)o1)C(c1cccc(OCc3c(F)cccc3Cl)c1)C(C#N)=C(N)O2 (configuration not stated)	1.06% (inactive)
COc1ccc(-c2nnc(SCC(=O)Nc3ccc4c(c3)OCCO4)o2)cc1OC	0.0025% (inactive)
CCOC(=O)Cn1c(CNC(=O)c2ccco2)nc2ccccc21	-1.37% (inactive)
Cc1ccc(Nc2nc(-c3ccccn3)cs2)cc1C	11.2% (active)
CC(=O)c1cccc(-c2nc(Nc3ccc(Oc4ccccc4)cc3)c3ncn(-c4ccsc4)c3n2)c1	5.34% (active)
Cc1ccc(-c2nc(CCNC(=O)c3cccs3)cs2)cc1	-1.14% (inactive)
O=C1NCCN(Cc2ccc(-c3ccccc3)cc2)C1CC(=O)N1CCCCC1 (configuration not stated)	12.2% (active)
COc1ccc(Nc2nc(-c3ccc(F)cc3)cs2)c(OC)c1	13.1% (active)
COc1cc(/C=N/N=C2/NC(=O)CS2)ccc1OC(=O)c1ccccc1C	10.4% (active)
CCSCCOC(=O)C1=C(C)NC2=C(C(=O)CC(c3cccs3)C2)C1c1cc(OC)c(O)c([N+](=O)[O-])c1 (configuration not stated)	0.362% (inactive)
Cc1cccc(CN2CCN3C(=O)[C@H](Cc4cnc[nH]4)NC(=O)[C@H]3C2)n1	0.592% (inactive)
CCc1nn(CCCN2CCN(c3cccc(Cl)c3)CC2)c(=O)n1CCOc1ccccc1	5.41% (active) and -0.0264% (inactive) and -0.848% (inactive)
COc1ccc(CCn2c(-c3ccc(S(=O)(=O)N4CCOCC4)cc3)csc2=Nc2cccc(C(F)(F)F)c2)cc1OC	0.281% (inactive)
COc1ccc(NC(=O)CCN2CCN(C=O)CC2)cc1	-1.28% (inactive)
CNC(=O)C(=O)Nc1cc(OC)ccc1OC	-0.733% (inactive)
O=C(NCCOc1ccccc1)c1cnc(N2CCCC2CO)s1 (configuration not stated)	-3.77% (inactive)
O=C(Nc1ccc(S(=O)(=O)Nc2ncccn2)cc1)c1cncc(Br)c1	-0.902% (inactive)
Cn1c2ccccc2c2nnc(SCC(=O)Nc3ccc(Cl)cn3)nc21	-1.79% (inactive)
CN1CCN(c2ccc(-c3nc4ccc(C(=O)NCc5nc6ccccc6[nH]5)cc4s3)cc2)CC1	7.98% (active)
Cc1nc(N2CCN(C)CC2)c2c(C)c(C(=O)NC3CCCCC3)sc2n1	0.833% (inactive)
CN(C)c1ccc(NC(=O)c2ccc([N+](=O)[O-])cc2)c2ccccc12	2.25% (inactive)
CCN(CC)C(=O)C1CCCN(c2cccc(C(=O)NCCc3ccc(OC)cc3)n2)C1 (configuration not stated)	5.87% (active)
